Consider 19 sequences from paper PMC11006913.

HOXA4, sequence (Q00056 201-287 R217L): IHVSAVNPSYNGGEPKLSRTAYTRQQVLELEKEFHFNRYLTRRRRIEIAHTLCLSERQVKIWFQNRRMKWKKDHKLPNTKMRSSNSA

For one test, the target named is ALX4 (Homo sapiens, UniProt Q9H161 200-286, Q225E). The test is described as follows: PBM; 200 nM protein, PBS. The conditions noted are these: dsDNA, one strand shown.
ALX4, sequence (Q9H161 200-286 Q225E): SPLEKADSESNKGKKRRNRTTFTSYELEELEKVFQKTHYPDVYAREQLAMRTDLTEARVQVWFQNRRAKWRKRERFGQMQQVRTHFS
In the case of GCAGCTGC, the binding signal was 8.23 upbm affinity estimate (log intensity, higher = more binding, comparable within an allelic series).

As for AGGGGACC, the binding signal is 8.19 upbm affinity estimate (log intensity, higher = more binding, comparable within an allelic series).

For the sequence GGGGCCCC, the binding signal was 8.44 upbm affinity estimate (log intensity, higher = more binding, comparable within an allelic series).

As to CGCACCGC, the binding signal was 8.31 upbm affinity estimate (log intensity, higher = more binding, comparable within an allelic series).

The target of the next test is T1, SIX6 (Homo sapiens, UniProt O95475 114-200, T165G).
T1 sequence: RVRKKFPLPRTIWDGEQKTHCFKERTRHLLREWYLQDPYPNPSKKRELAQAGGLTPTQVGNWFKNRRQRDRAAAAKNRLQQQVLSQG
The test is described as follows: PBM; 200 nM protein, PBS. The conditions noted are these: dsDNA, one strand shown.
Turning to CACGCCCC, the binding signal was 9.18 upbm affinity estimate (log intensity, higher = more binding, comparable within an allelic series).

For AGGTGCCC, the binding signal was 8.89 upbm affinity estimate (log intensity, higher = more binding, comparable within an allelic series).

On to CCGTCGCC, for which the binding signal was 8.89 upbm affinity estimate (log intensity, higher = more binding, comparable within an allelic series).

As for GCAGCTGC, the binding signal is 9.04 upbm affinity estimate (log intensity, higher = more binding, comparable within an allelic series).

As for CCCTGATC, the binding signal was 10.3 upbm affinity estimate (log intensity, higher = more binding, comparable within an allelic series).

For CCAGGGGC, the binding signal is 8.91 upbm affinity estimate (log intensity, higher = more binding, comparable within an allelic series).

Consider AGACTATC, for which the binding signal was 10.2 upbm affinity estimate (log intensity, higher = more binding, comparable within an allelic series).

Consider GGGGCCCC, for which the binding signal was 8.95 upbm affinity estimate (log intensity, higher = more binding, comparable within an allelic series).

CGCACCGC: the binding signal is 9.05 upbm affinity estimate (log intensity, higher = more binding, comparable within an allelic series).

As to ACGCAACG, the binding signal was 9.2 upbm affinity estimate (log intensity, higher = more binding, comparable within an allelic series).

Consider CTGCTGGC, for which the binding signal was 8.91 upbm affinity estimate (log intensity, higher = more binding, comparable within an allelic series).

The next test deals with HOXA2 (Homo sapiens, UniProt O43364 129-215, R185T). The test is described as follows: PBM; 200 nM protein, PBS. The conditions noted are these: dsDNA, one strand shown.
HOXA2, sequence (O43364 129-215 R185T): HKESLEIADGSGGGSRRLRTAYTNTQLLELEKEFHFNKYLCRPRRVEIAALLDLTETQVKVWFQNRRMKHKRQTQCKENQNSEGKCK
Regarding GCAGCTGC, the binding signal is 7.31 upbm affinity estimate (log intensity, higher = more binding, comparable within an allelic series).

With GCCCGGGC, the binding signal is 6.98 upbm affinity estimate (log intensity, higher = more binding, comparable within an allelic series).

Take CCAGGGGC: the binding signal is 7.15 upbm affinity estimate (log intensity, higher = more binding, comparable within an allelic series).

For the sequence GGGGCCCC, the binding signal was 7.49 upbm affinity estimate (log intensity, higher = more binding, comparable within an allelic series).

Another test has as its target HOXA4 (Homo sapiens, UniProt Q00056 201-287, R217L). Briefly: PBM; 200 nM protein, PBS. Particulars: dsDNA, one strand shown.
Regarding CACGCCCC, the binding signal is 9.86 upbm affinity estimate (log intensity, higher = more binding, comparable within an allelic series).

Regarding GGGGCTCA, the binding signal is 9.78 upbm affinity estimate (log intensity, higher = more binding, comparable within an allelic series).

Take CCCGTCCC: the binding signal is 9.77 upbm affinity estimate (log intensity, higher = more binding, comparable within an allelic series).

Regarding ACTAATCG, the binding signal is 11.2 upbm affinity estimate (log intensity, higher = more binding, comparable within an allelic series).

Another test deals with HOXB9 (Homo sapiens, UniProt P17482 171-250). Briefly: PBM; 200 nM protein, PBS. Particulars: dsDNA, one strand shown.
HOXB9, sequence (P17482 171-250): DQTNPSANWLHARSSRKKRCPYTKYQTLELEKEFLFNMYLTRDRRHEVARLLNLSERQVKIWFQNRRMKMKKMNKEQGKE
For CACGCCCC, the binding signal was 8.48 upbm affinity estimate (log intensity, higher = more binding, comparable within an allelic series).

Consider GGATTACA, for which the binding signal was 9.44 upbm affinity estimate (log intensity, higher = more binding, comparable within an allelic series).

With CCAGGGGC, the binding signal is 8.33 upbm affinity estimate (log intensity, higher = more binding, comparable within an allelic series).

For the sequence ATATTAAT, the binding signal was 11.8 upbm affinity estimate (log intensity, higher = more binding, comparable within an allelic series).

ATTTATGG: the binding signal was 12.1 upbm affinity estimate (log intensity, higher = more binding, comparable within an allelic series).

Consider GGGGCCCC, for which the binding signal was 8.5 upbm affinity estimate (log intensity, higher = more binding, comparable within an allelic series).
